The results in this text go back to ChEMBL document CHEMBL2218924, “A broad activity screen in support of a chemogenomic map for kinase signalling research and drug discovery” (Biochem J, 2013).

Structures are written as SMILES.

The target of one assay is Ribosomal protein S6 kinase alpha-2 (Homo sapiens) (UniProt Q15349). The following applies: at 1 µM.
Ribosomal protein S6 kinase alpha-2 (Homo sapiens), sequence (Q15349 whole entry): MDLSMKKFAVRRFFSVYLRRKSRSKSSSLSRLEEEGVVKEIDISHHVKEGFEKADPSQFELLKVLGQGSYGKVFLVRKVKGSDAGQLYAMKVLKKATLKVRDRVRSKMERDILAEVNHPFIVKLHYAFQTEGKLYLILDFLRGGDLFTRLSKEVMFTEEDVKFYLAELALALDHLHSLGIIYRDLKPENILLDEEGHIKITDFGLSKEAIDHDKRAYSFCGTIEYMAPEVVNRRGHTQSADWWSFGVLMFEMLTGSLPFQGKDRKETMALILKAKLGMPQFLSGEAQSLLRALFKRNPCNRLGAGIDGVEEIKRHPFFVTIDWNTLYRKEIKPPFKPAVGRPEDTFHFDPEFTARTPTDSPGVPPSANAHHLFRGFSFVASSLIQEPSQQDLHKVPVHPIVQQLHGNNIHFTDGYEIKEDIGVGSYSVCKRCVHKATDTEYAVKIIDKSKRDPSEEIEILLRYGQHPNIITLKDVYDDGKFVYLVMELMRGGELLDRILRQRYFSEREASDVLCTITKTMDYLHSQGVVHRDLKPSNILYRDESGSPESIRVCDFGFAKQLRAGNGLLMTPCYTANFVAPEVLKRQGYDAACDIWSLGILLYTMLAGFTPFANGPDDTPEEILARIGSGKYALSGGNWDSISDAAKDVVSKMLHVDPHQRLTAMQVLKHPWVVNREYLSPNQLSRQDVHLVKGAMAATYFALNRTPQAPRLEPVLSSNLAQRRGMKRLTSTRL
As to `O=C1NC(=O)/C(=C\c2ccc3nccnc3c2)S1`, the residual activity (usually the signal under treatment as a percentage of the control signal) was 114%.
Still for that read-out and setting: with `Cc1nc2cc3nc(-c4cccs4)cnc3cc2n1C` the figure was 107%; with `c1ccc2c(-c3ccncc3)c[nH]c2c1`, 98%; with `COc1cc2ncnc(Nc3ccc(O)c(Br)c3)c2cc1OC`, 44%.
Same read-out and setting: the value for `CCC(=O)Nc1ccc2ncnc(Nc3cccc(Br)c3)c2c1` was 99%; that for `Cn1cnc2cc3c(Nc4cccc(Br)c4)ncnc3cc21` was 101%.
`Cc1cc(Nc2nc(-c3ccccc3)nc3ccccc23)n[nH]1`: the residual activity came to 29%.
Still for that read-out and setting: the value for `O=C1Nc2cc(Br)ccc2/C1=C1/Nc2ccccc2/C1=N\O` was 17%.
The same measure, in the same setting: with `CCN(CC)CCCCN1c2ccccc2Oc2ccc(Cl)cc21` the figure was 109%.
Same read-out and setting: with `Cn1nc2c3c(cccc31)C(=O)c1ccccc1-2` the figure was 90%; with `COc1cc2ncnc(Nc3ccc(NC(=O)c4ccccc4)cc3)c2cc1OC`, 109%.
Consider `Nc1nc(Nc2ccc(S(N)(=O)=O)cc2)nn1C(=S)Nc1c(F)cccc1F`, for which the residual activity was 0%.
On the same count and under the same terms, the value for `Cc1cccc(-c2[nH]c(C(C)(C)C)nc2-c2ccc3c(c2)OCO3)n1` was 101%; that for `COc1cc2ncc(-c3ccccc3)nc2cc1OC` was 100%; that for `C[C@@H](N)[C@H]1CC[C@H](C(=O)Nc2ccncc2)CC1` was 62%.
`CC(=O)c1ccc(N2CCOCC2)cc1O`: the residual activity was 105%.
On the same count and under the same terms, with `COc1ccc(C(=O)Nc2sc3c(c2C(N)=O)CCCC3)cc1OC` the figure was 94%; with `CCN(CC)C(=O)c1ccc(Nc2nc(OCC3CCCCC3)c3nc[nH]c3n2)cc1`, 18%; with `Cc1ccc(NC2=CC(=O)c3sc(C)nc3C2=O)cc1`, 101%.
Still for that read-out and setting: with `COc1cc2ncnc(N3CCN(C(=O)Nc4ccc(Oc5ccccc5)cc4)CC3)c2cc1OC` the figure was 90%; with `Nc1n[nH]c2nnc(-c3c(-c4ccccc4)nn4ccccc34)cc12`, 90%; with `O=C1Nc2ccccc2/C1=C1/Nc2ccccc2/C1=N\OCCC(O)CO` (centres undefined), 11%.
The same measure, in the same setting: the value for `Ic1cccc(CSc2nnc(-c3ccncc3)o2)c1` was 30%; that for `O=c1cc(-c2cccc3c2Sc2ccccc2S3)oc(N2CCOCC2)c1` was 98%.
Consider `COc1ccc(CNc2nc(N(CCO)CCO)nc3c2ncn3C(C)C)cc1`, for which the residual activity is 11%.
Consider `COc1cccc(-c2cc(=O)c3ccccc3o2)c1N`, for which the residual activity was 102%.
For `NC(=O)c1ccc2[nH]c(-c3ccc(Oc4ccc(Cl)cc4)cc3)nc2c1`, the residual activity was 18%.
On to `CNc1cc2c(Nc3cccc(Br)c3)ncnc2cn1`, for which the residual activity came out at 87%.
Still for that read-out and setting: the value for `c1ccc(-c2n[nH]cc2-c2ccnc3ccccc23)nc1` was 108%.
On to `O=C(Nc1cccc(Nc2cc(Nc3cccc(C(F)(F)F)c3)ncn2)c1)C1CC1`, for which the residual activity came to 99%.
Consider `Cc1nc(-c2ccccc2)c(-c2ccncc2)o1`, for which the residual activity is 100%.
As for `c1ccc(-c2n[nH]c3c2oc2ccccc23)cc1`, the residual activity turned out to be 92%.

The target is the same in another assay. The following applies: at 10 µM.
As for `O=C1NC(=O)/C(=C\c2ccc3nccnc3c2)S1`, the residual activity worked out at 78%.
Still for that read-out and setting: the value for `Cc1nc2cc3nc(-c4cccs4)cnc3cc2n1C` was 83%; that for `c1ccc2c(-c3ccncc3)c[nH]c2c1` was 48%; that for `COc1cc2ncnc(Nc3ccc(O)c(Br)c3)c2cc1OC` was 7%.
Same read-out and setting: the value for `CCC(=O)Nc1ccc2ncnc(Nc3cccc(Br)c3)c2c1` was 71%.
Same read-out and setting: with `Cn1cnc2cc3c(Nc4cccc(Br)c4)ncnc3cc21` the figure was 70%; with `Cc1cc(Nc2nc(-c3ccccc3)nc3ccccc23)n[nH]1`, 6%; with `O=C1Nc2cc(Br)ccc2/C1=C1/Nc2ccccc2/C1=N\O`, 28%.
In the case of `CCN(CC)CCCCN1c2ccccc2Oc2ccc(Cl)cc21`, the residual activity is 90%.
On the same count and under the same terms, the value for `Cn1nc2c3c(cccc31)C(=O)c1ccccc1-2` was 63%.
`COc1cc2ncnc(Nc3ccc(NC(=O)c4ccccc4)cc3)c2cc1OC`: the residual activity is 69%.
Same read-out and setting: with `Nc1nc(Nc2ccc(S(N)(=O)=O)cc2)nn1C(=S)Nc1c(F)cccc1F` the figure was -1%; with `Cc1cccc(-c2[nH]c(C(C)(C)C)nc2-c2ccc3c(c2)OCO3)n1`, 97%; with `COc1cc2ncc(-c3ccccc3)nc2cc1OC`, 68%.
Same read-out and setting: with `C[C@@H](N)[C@H]1CC[C@H](C(=O)Nc2ccncc2)CC1` the figure was 11%; with `CC(=O)c1ccc(N2CCOCC2)cc1O`, 107%; with `COc1ccc(C(=O)Nc2sc3c(c2C(N)=O)CCCC3)cc1OC`, 97%.
Same read-out and setting: with `CCN(CC)C(=O)c1ccc(Nc2nc(OCC3CCCCC3)c3nc[nH]c3n2)cc1` the figure was 2%.
For the compound `Cc1ccc(NC2=CC(=O)c3sc(C)nc3C2=O)cc1`, the residual activity was 102%.
Same read-out and setting: with `COc1cc2ncnc(N3CCN(C(=O)Nc4ccc(Oc5ccccc5)cc4)CC3)c2cc1OC` the figure was 71%; with `Nc1n[nH]c2nnc(-c3c(-c4ccccc4)nn4ccccc34)cc12`, 68%; with `O=C1Nc2ccccc2/C1=C1/Nc2ccccc2/C1=N\OCCC(O)CO` (centres undefined), 2%.
The same measure, in the same setting: the value for `Ic1cccc(CSc2nnc(-c3ccncc3)o2)c1` was 24%; that for `O=c1cc(-c2cccc3c2Sc2ccccc2S3)oc(N2CCOCC2)c1` was 99%; that for `COc1ccc(CNc2nc(N(CCO)CCO)nc3c2ncn3C(C)C)cc1` was 5%.
`COc1cccc(-c2cc(=O)c3ccccc3o2)c1N`: the residual activity turned out to be 101%.
For `NC(=O)c1ccc2[nH]c(-c3ccc(Oc4ccc(Cl)cc4)cc3)nc2c1`, the residual activity stood at 5%.
Same read-out and setting: the value for `CNc1cc2c(Nc3cccc(Br)c3)ncnc2cn1` was 38%; that for `c1ccc(-c2n[nH]cc2-c2ccnc3ccccc23)nc1` was 95%.
On the same count and under the same terms, the value for `O=C(Nc1cccc(Nc2cc(Nc3cccc(C(F)(F)F)c3)ncn2)c1)C1CC1` was 55%; that for `Cc1nc(-c2ccccc2)c(-c2ccncc2)o1` was 92%.
The same measure, in the same setting: with `c1ccc(-c2n[nH]c3c2oc2ccccc23)cc1` the figure was 64%.
